IL-1B inflam inh: inhibitors of inflammasome signaling (IL-1 beta secretion). THP-1 LPS/ATP IL-1B secretion, AlphaLISA, 16 h; hits give low values. 360,000 compounds, 4.7% hits. activity change, % at 57.5 µM; in the data active = activity change below about -50%; inconclusive = mostly about -30% to -49%
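THP-1 cells pretreated 1 hr with compounds (up to 57.5 uM final), then stimulated with LPS (250 ng/mL final) plus ATP (1.25 mM final); secreted IL-1B measured by AlphaLISA after 16 hr, decreased signal indicating inhibition.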
KB-3-1 tox: KB-3-1 parental cell cytotoxicity | KB-3-1 viability, CellTiter-Glo ATP luminescence, 72 h | Potency, µM (top dose mostly 46.1 µM), most hits filed as cytotoxic | 400,000 compounds, 1.4% hits; note: nearly all actives have a fitted effect of over 60% in size
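Here the drug-naive KB-3-1 line serves as comparator for MDR sub-line selectivity; cells received compound titrations, 72 h at 37 °C, then CellTiter-Glo readout.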
MCF10A rerep: induces DNA re-replication in MCF 10a normal breast cells. MCF 10A DNA re-replication, Hoechst nuclear intensity, 48 h. Potency, µM (doses to about 46.1 µM), most hits filed as activators. 350,000 compounds, 2.9% hits. AID 624296; note: nearly all actives have a fitted effect of over 50% in size
KB-V1 cytotox: kills drug-selected multidrug resistant KB-V1 cells; KB-V1 MDR cells viability, CellTiter-Glo, 72 h; Potency, µM (titrated, usually from 46.1 µM), usual class: cytotoxic; 400,000 compounds, 3.4% hits; note: nearly all actives have a fitted effect of over 60% in size
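Following 72 h at 37 degrees C with compound, KB-V1 cell viability was read by CellTiter-Glo luminescence, medium being phenol-red-free DMEM plus 10% FBS; concentration-response parameters came from normalized, curve-fitted qHTS data.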
SW480 rerep: inducers of DNA re-replication in SW480 colon cancer cells; SW480 DNA re-replication, Hoechst DNA content imaging, 48 h; Potency, µM (top dose mostly 46.1 µM), most hits filed as activators; 340,000 compounds, 1.8% hits; AID 624297; note: nearly all actives have a fitted effect of over 55% in size
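Per well, 250 cells were exposed to pinned compound for 48 hr. Nuclear DNA was visualised with Hoechst (40 min, 37 C) and total object intensity recorded by fluorescence scanning.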
Each line names hits and unclear results; the compound was inactive in the other large screens. Shown are actives, neighbours in structure and some others; about 9.9% of the full set was active somewhere. Unless noted, calls come from the whole dose curve; as a rule, active = well fitted curve in the direction sought with a large enough effect; inconclusive = small, poorly fitted or top-dose-only effect, or another doubt; inactive = no such curve, though single readings can be large; an effect the other way counts as inactive or inconclusive.

COc1ccc(NC(=O)C2COc3ccccc3O2)cc1S(=O)(=O)N1CCOCC1 (centres undefined)	KB-V1 cytotox 13µM
O=Cc1ccc(OCCCOc2cccc3cccnc23)cc1	none
COc1ccc(N2CCN(C(CNC(=O)C(=O)NCCC3=CCCCC3)c3ccco3)CC2)cc1 (centres undefined)	KB-V1 cytotox 2.6µM
O=C(CCN1C(=O)/C(=C\c2ccccc2F)SC1=S)N1CCCCC1	IL-1B inflam inh inconclusive, KB-3-1 tox 10µM, MCF10A rerep inconclusive, KB-V1 cytotox inconclusive, SW480 rerep inconclusive
COc1ccc(NC(=O)c2ccc(Cl)c(S(=O)(=O)N3CC(C)OC(C)C3)c2)cn1 (centres undefined)	KB-3-1 tox inconclusive
Clc1ccc(C2Nc3ccccc3-n3cccc32)cc1 (centres undefined)	MCF10A rerep 16.4µM, SW480 rerep inconclusive
Cc1onc(-c2ccccc2)c1C(=O)Nc1ncc([N+](=O)[O-])s1	IL-1B inflam inh -66.8, KB-3-1 tox inconclusive, MCF10A rerep inconclusive, KB-V1 cytotox 23.1µM
COc1ccc(-c2cc(C(=O)N3CCCCCC3)c3ccccc3n2)cc1OC	IL-1B inflam inh inconclusive (no result: MCF10A rerep, SW480 rerep)
CC(=O)c1ccc(S(=O)(=O)Oc2ccc(-c3ccc(C(=O)O)cc3)cc2)cc1	KB-V1 cytotox inconclusive
C/C(=C\C(=O)OCC(=O)NCc1ccccc1)C(=O)OCC(=O)NCc1ccccc1	none
O=C(Nc1ccc(-c2csc(Nc3ccccc3)n2)cc1)c1cc([N+](=O)[O-])cc(C(F)(F)F)c1	KB-3-1 tox 15µM, KB-V1 cytotox inconclusive
CCc1ccc(S(=O)(=O)N2CCN(C(=O)c3cccnc3)CC2)cc1	none
CC(=O)Nc1ccc(S(=O)(=O)N2CCN(CC3CC4C=CC3C4)CC2)cc1 (centres undefined)	KB-V1 cytotox inconclusive, SW480 rerep 1.3µM
COc1ccc(C(=O)/C(Br)=C/C(=O)O)cc1	MCF10A rerep 21µM, SW480 rerep inconclusive (no result: IL-1B inflam inh, KB-3-1 tox, KB-V1 cytotox)
Cc1ccc(S(=O)(=O)NCc2ccc(C(=O)NCCCN3CCC(Cc4ccccc4)CC3)cc2)cc1	IL-1B inflam inh -64.6
CC1(C)CC(=O)C(C(C2=C(O)CC(C)(C)CC2=O)c2ccc(O)c([N+](=O)[O-])c2)=C(O)C1	none
COCCCn1c(=O)/c(=C\c2ccccc2OC(F)F)s/c1=C(/C#N)C(=O)N1CCOCC1	IL-1B inflam inh -69, KB-V1 cytotox inconclusive
COc1ccc(NCc2cccnc2)cc1	none
COc1ccc(Nc2nc(S(=O)(=O)c3ccc(C)cc3)c(Cl)s2)cc1	IL-1B inflam inh -91, KB-3-1 tox inconclusive, MCF10A rerep inconclusive
O=C(Nc1cccc(S(=O)(=O)N2CCOCC2)c1)c1ccc(Cl)nc1	KB-3-1 tox inconclusive
COc1ccccc1-n1nnnc1SCC(=O)Nc1ccc(C)c(N)c1	none
CN(C)CCCN(C(=O)c1ccc(C(=O)c2ccccc2)cc1)c1nc2cc3c(cc2s1)OCCO3	IL-1B inflam inh -64
COc1cccc(CN(C)C(=O)c2ccc(OCC(=O)Nc3cccc(C(F)(F)F)c3)c(OC)c2)c1	IL-1B inflam inh -62.3, KB-3-1 tox inconclusive, KB-V1 cytotox 4.11µM
COc1ccc(NC(=S)NCc2ccccc2Cl)c(OC)c1	KB-V1 cytotox inconclusive
CCC[C@@H](CN1CCC[C@H]1CN1C(N)=NC[C@H]1C(C)C)N1C[C@@H](Cc2ccccc2)N(CCCC2CCCC2)C1=N	IL-1B inflam inh -63.5, MCF10A rerep inconclusive
Cc1nn(-c2ccccc2)c(Cl)c1/C=N/NC(N)=O	KB-3-1 tox inconclusive, KB-V1 cytotox 2.1µM, SW480 rerep inconclusive (no result: IL-1B inflam inh)
c1ccc(-n2cc(CN3CCCC3)c(-c3ccc4c(c3)OCO4)n2)cc1	IL-1B inflam inh inconclusive
C(=C\c1ccnc2ccccc12)/c1cccnc1	none (no result: IL-1B inflam inh, MCF10A rerep, SW480 rerep)
COc1ccc(CN(CCC(c2ccc(F)cc2)C2CCOC(C)(C)C2)C(=O)c2ccco2)cc1 (centres undefined)	IL-1B inflam inh -103, KB-3-1 tox inconclusive, MCF10A rerep 23µM, KB-V1 cytotox inconclusive
OCCC1CN(Cc2cccc3c2OCO3)CCN1C1CCCC1 (centres undefined)	none
O=C(CCNC(=O)c1ccccc1Cl)Nc1cccc(S(=O)(=O)N2CCCCC2)c1	none
O=C(/C=C/c1ccco1)Nc1ccc2c(c1)OCCO2	IL-1B inflam inh -70
C/C(=N\NC(=O)c1ccc(Cl)c(Cl)c1)c1ccccn1	IL-1B inflam inh -103, KB-3-1 tox inconclusive, SW480 rerep inconclusive
C/C(=N\NC(=O)C(O)c1ccccc1)c1ccc(Br)s1 (centres undefined)	none
Cc1ccc(N(C(=O)c2snc(C(N)=O)c2N)C(C(=O)NCCC(C)C)c2ccco2)cc1 (centres undefined)	MCF10A rerep inconclusive, KB-V1 cytotox inconclusive, SW480 rerep inconclusive
C=C(CCC(=O)c1ccccc1)C(=O)c1ccccc1	IL-1B inflam inh -83.4, KB-3-1 tox inconclusive, MCF10A rerep 9.2µM, KB-V1 cytotox inconclusive, SW480 rerep inconclusive
COc1ccccc1/C=C/C(=O)NC(=S)NCC1CCCO1 (centres undefined)	IL-1B inflam inh -62, KB-V1 cytotox inconclusive
